# Sm TGR inh = inhibitors of Schistosoma mansoni thioredoxin glutathione reductase. Q962Y6. Potency, µM (series often up to 114 µM), for the others: at the highest dose activity change, negative = inhibition, actives largely listed as inhibitors. 360,000 compounds, 3% hits. purified TGR, DTNB reduction, TNB absorbance 405 nm; active = well fitted inhibition curve with a large enough effect; inconclusive = small, poorly fitted or top-dose-only effect; inactive = no such curve, though single readings can be large or run the other way; note: potency is the fitted concentration of half-maximal effect; % is set by controls: 0 for no effect and ±100 for the full control effect; nearly all actives have a fitted effect of over 60% in size
#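 Kinetic colorimetric format: TGR-catalysed, NADPH-driven DTNB reduction monitored via TNB absorbance. Enzyme dispensed at 20 nM; compound exposure 15 min at room temperature before reaction start.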
# FMDV inh = blocks foot and mouth disease virus; FMDV antiviral cell-based qHTS; 410,000 compounds, 1.2% hits; AID 1159524; Potency, µM (highest dose often 57.9 µM), without a hit: top-dose activity change, negative = inhibition, hits mostly inhibitors; calls by dose curve; tested in HEK293T cells; note: read-out not given here; potency is the fitted concentration of half-maximal effect; % is set by controls: 0 for no effect and ±100 for the full control effect; nearly all actives have a fitted effect of over 45% in size
# CHX counter = counter-screen hit for Shiga toxin inhibitors, cycloheximide; cell reporter, cycloheximide protein synthesis inhibition counterscreen; max response, %; 300,000 compounds, 12% hits; in the data active = max response mostly above about 13%, no sharp cut-off; inactive = mostly below about 14%; note: read at 38.3 µM for the half of the compounds with a filed dose; 0% is about no effect
# Shiga toxin inh = Shiga toxin inhibition; Vero cells, Shiga toxin protein synthesis inhibition reporter; inhibition, % at 38.7 µM; 290,000 compounds, 9.2% hits; AID 2315; in the data active = inhibition mostly above about 28%, no sharp cut-off; inactive = mostly below about 43%; note: 0% is about no effect
# An asterisk follows results filed as active; ? = inconclusive; . = not tested or not shown; [ ] = another dose, or the depositor's remark. A selection: hits, their analogues and other compounds. The true share with any hit is near 12%.
SMILES,Sm TGR inh,FMDV inh,CHX counter,Shiga toxin inh
NC(=O)c1nsc(C(=O)N(c2ccc(F)cc2)C(C(=O)NC2CCCC2)c2ccncc2)c1N (configuration not stated),16%,-5%,6,2
COc1ccc2c(c1)c(=O)cc(-c1ccccc1)n2C,-22%,8%,22*,49*
CCn1ncc(Br)c1C(=O)Nc1cc(C)cc(C)c1,21%,-4%,-1,4
C=C1CCN(C(Cc2ccccc2)C(=O)OC)S(=O)(=O)c2ccc(F)cc21 (configuration not stated),22µM*,3%,-4,-4
Cc1ccc(-c2nnc(SCC(=O)Nc3ccccc3N3CCOCC3)o2)cc1,-1%,8%,24,39
COc1ccc(Cc2nc3ccc(C(=O)NCc4cc(C)no4)cc3o2)cc1,-5%,7%,57*,66*
O=C(c1cccc(F)c1)N1CCN(C(=O)c2cc(-c3ccc(Cl)cc3Cl)on2)CC1,?,.,-2,-2
O=C(Nc1sc2c(c1C(=O)O)CCCCC2)c1ccco1,-14%,-33%,33*,83
COc1ccc2c(c1)Cc1sc(NC(=O)c3ccccc3)nc1-2,-22%,6%,48*,145*
c1ccc(NNC2=NCCCCC2)cc1,-3%,-20%,17,4
O=C(CSc1ccsc1[N+](=O)[O-])Nc1cccc(F)c1,?,-10%,21*,30
Cc1cc(Br)ccc1NC(=O)CNC(=O)CSc1nccn1C,.,7%,.,.
COc1ccc(-c2csc(N3C(=N)SCC3=O)n2)cc1,6%,34%,49*,163*
Cc1cc(Nc2ccc(C)c(Cl)c2)n2nc(-c3ccccc3)nc2n1,-1%,-20%,.,.
O=C(Nc1ccc2ccccc2c1)c1ccccc1O,11%,-61%,23*,36*
CC(=O)N1N=C(c2cccnc2)OC1c1ccc(C(C)C)cc1 (configuration not stated),.,31%,12,18
Cc1cc(C)n2nc(-c3cccc(Br)c3)cc2n1,0%,24%,32*,.
CCCn1c(=O)c(C)cn2nc(N)nc12,.,-13%,.,.
O=C1c2ccccc2S(=O)(=O)N1CCCN1C(=O)c2ccccc2S1(=O)=O,.,-6%,.,.
C=C(C)C(=O)OCCOC(=O)C(=C)C,.,.,1,10
CCOc1ccc(NC(=O)CC2C(=O)N(c3cccc(C)c3)C(=O)N2Cc2cccnc2)cc1 (configuration not stated),0%,-7%,.,.
Cn1ccc(C(=O)Nc2ccc(Br)cc2Br)n1,-4%,-9%,104*,167*
Cc1cccc(NC(=O)c2sc3nc4c(cc3c2N)CCCCCC4)c1C,7%,-25%,.,.
Cc1ccnc2nc(C(=O)Nc3ccc4c(c3)OCO4)nn12,-9%,.,27*,75*
O=C(Cc1ccc(S(=O)(=O)N2CCOCC2)s1)NCC(=O)Nc1ccccc1Br,56µM*,-3%,.,.
SMILES,Sm TGR inh,FMDV inh,CHX counter,Shiga toxin inh
COc1ccc(C)cc1N(C)C(=O)c1c2c(nc3ccccc13)C(=O)N(C1CCCCC1)C2,-1%,-25%,.,.
COc1ccc(N2CCN(C(=O)CCn3nc(C)c(S(=O)(=O)N4CCCC4)c3C)CC2)cc1,-2%,?,.,.
COc1ccc(CNC(=O)C2CC(c3cccc(OC)c3)=NO2)cc1 (configuration not stated),6%,-17%,3,8
Cc1nn(-c2ccccc2)c(Cl)c1/C=N/Nc1nncc(=O)[nH]1,3%,-19%,12*,43
CCN(CC)S(=O)(=O)c1cnccc1N1CCN(c2cccc(Cl)c2)CC1,2%,40µM*,-4,-13
c1ccc(CSc2ccc(-c3ccc4c(c3)OCO4)nn2)cc1,2%,30%,27*,38
Cc1ccc(S(=O)(=O)N(CC(=O)NCCc2ccc(Cl)cc2)c2ccccc2C)cc1,3%,-20%,.,.
Cc1cccc(CNC(=O)CN2C(=O)CCn3nc(-c4cn(C)c5ccccc45)cc32)c1,4%,-11%,.,.
COc1cc(NC(=O)c2csc(N)n2)cc(C(=O)Nc2cccc(C(F)(F)F)c2)c1,9%,25µM*,7,21
COc1ccccc1CNC(=O)Cn1cc2c(n1)-c1c(oc(C(=O)N3CCOCC3)c1C)CC2,-4%,?,.,.
Cc1ccc(S(=O)(=O)N/N=C/c2ccccc2O)cc1[N+](=O)[O-],-9%,121%,39*,69*
CCOC(=O)CNc1c(-c2ccccc2)nc2ccc(Cl)cn12,4%,29%,7,25
C=CCNc1nc(Cl)nc(Nc2ccc(OC)cc2)n1,3%,10%,22*,64*
O=C(CSc1nc(=O)[nH]c2c1CCCC2)NCc1ccc(Cl)cc1,2%,-9%,.,.
Cc1cccc(C(=O)Nc2ccccc2OCc2cc(=O)n3ccccc3n2)c1,-1%,-3%,.,.
Fc1cc(F)c2nc(N3CCCC3)sc2c1,0%,5%,29*,150*
O=C(NCCc1cn2ccccc2n1)c1cc(COc2ccc3ncccc3c2)on1,6%,11µM*,3,2
CC1(C(=O)N2CCN(c3ccc([N+](=O)[O-])cc3)CC2)CC1(Cl)Cl (configuration not stated),-19%,20µM*,1,-5
Cc1cc(-c2nc3ncccc3o2)ccc1N,1%,39%,45*,85*
Cc1cc(C(=O)N/N=C/c2cccc(OC(=O)c3ccco3)c2)n[nH]1,-9%,14%,46*,34
Cc1ccc(NC(=O)/C=C/c2ccc(C)o2)c(C)c1,7.9µM*,11%,.,.
CCc1ccc(NC(=O)Nc2cccs2)cc1,-16%,20%,20*,56*
CCCOc1cccc(C(=O)Nc2ccc3c(c2)OCCO3)c1,-18%,-4%,24*,71*
Cn1c(-c2ccccc2)cnc1NCc1ccc(-c2ccccc2)cc1,13%,-4%,-2,-3
Cc1ccc(NC(=S)C2=C(O)c3sccc3N(C)S2(=O)=O)cc1,-5%,21%,19*,31
SMILES,Sm TGR inh,FMDV inh,CHX counter,Shiga toxin inh
CCCn1cc(S(=O)(=O)c2cccc(Cl)c2)c(=O)c2cc(F)c(N3CCOCC3)cc21,20%,19%,.,.
O=C(Nc1ccccn1)c1cc2ccccc2o1,-16%,.,-2,-7
O=[N+]([O-])c1cc(Br)cc(C=Nc2ccc3c(c2)OCO3)c1O,18µM*,-25%,3,26
CCN1CCN(C(=O)C2(NC(=O)Nc3ccccc3Cl)CCCCC2)CC1,7%,-16%,-2,6
CCOCCCNC(=O)c1ccc(NC(=O)C2=CSCCO2)cc1,-9%,37%,17,13
COc1cc(/C=N/NC(=S)Nc2cccc(C(=O)O)c2)ccc1O,-7%,?,12*,24
O=C(Cc1ccccc1[N+](=O)[O-])N1CCN(c2ccccc2F)CC1,-10%,1%,12*,14
Cc1ccc(N2C(=O)c3ccccc3C2Nc2cccnc2)nc1 (configuration not stated),3%,3%,36*,46
CCN(C(=O)Cn1nc(Cc2cccnc2)c2ccccc2c1=O)c1cc(C)ccc1C,4%,-18%,.,.
Cc1nn(-c2ccccc2)c(C)c1/C=N/O,2%,0%,14*,15
COc1ccc(-c2cc(C(F)(F)F)nc(SCCC(=O)Nc3cccc(O)c3)n2)cc1,-1%,-20%,.,.
CCNc1nc2cccnc2s1,3%,44%,26*,38
CC(NC(=O)c1sc2ncccc2c1-n1cccc1)c1ccccc1 (configuration not stated),-1%,15%,.,.

# Source: PubChem (National Center for Advancing Translational Sciences (NCATS))
